The supplement of paper PMC3334620
In all, about 33,000 sequences were measured (“E-score (-0.5 to 0.5)”: median about -0.012, highest 2% from about 0.29 on). Only a selection was taken, and the highest values are over-represented in it overall.

The sequences below were run against T1, Ybr033w (UniProt P38073) (assay: PBM E-score (8-mer binding enrichment) (E-score (-0.5 to 0.5)); higher = stronger / more preferred TF binding). Details: protein concentration: 200 nM; construct: GST-full length.
T1 sequence: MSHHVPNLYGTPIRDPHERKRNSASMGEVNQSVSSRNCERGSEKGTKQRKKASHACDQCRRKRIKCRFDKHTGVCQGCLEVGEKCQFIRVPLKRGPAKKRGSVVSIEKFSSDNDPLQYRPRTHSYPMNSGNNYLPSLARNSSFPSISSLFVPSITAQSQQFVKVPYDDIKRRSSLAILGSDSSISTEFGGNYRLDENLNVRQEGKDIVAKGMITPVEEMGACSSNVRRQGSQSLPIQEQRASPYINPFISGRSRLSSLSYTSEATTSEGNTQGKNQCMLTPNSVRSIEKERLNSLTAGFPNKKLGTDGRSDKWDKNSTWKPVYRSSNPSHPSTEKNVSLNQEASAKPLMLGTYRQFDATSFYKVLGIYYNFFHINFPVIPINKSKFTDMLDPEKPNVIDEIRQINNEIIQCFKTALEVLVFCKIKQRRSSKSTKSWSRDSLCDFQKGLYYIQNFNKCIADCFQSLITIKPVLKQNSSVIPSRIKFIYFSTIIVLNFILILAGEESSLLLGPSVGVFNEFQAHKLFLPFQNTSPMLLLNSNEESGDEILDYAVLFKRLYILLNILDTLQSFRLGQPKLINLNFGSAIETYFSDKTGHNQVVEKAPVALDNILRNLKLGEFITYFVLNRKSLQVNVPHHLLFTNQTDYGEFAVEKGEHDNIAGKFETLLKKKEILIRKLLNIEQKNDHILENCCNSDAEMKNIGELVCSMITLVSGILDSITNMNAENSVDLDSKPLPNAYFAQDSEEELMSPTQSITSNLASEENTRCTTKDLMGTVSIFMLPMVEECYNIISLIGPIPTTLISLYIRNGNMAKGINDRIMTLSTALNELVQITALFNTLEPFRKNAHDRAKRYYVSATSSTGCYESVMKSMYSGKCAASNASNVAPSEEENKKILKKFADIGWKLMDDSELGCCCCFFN
In short: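 Using PURExpress in vitro transcription/translation, GST-tagged yeast transcription factors were made in full-length or DNA-binding-domain form. These were applied at about 100-200 nM to double-stranded universal all-10-mer Agilent arrays, and bound protein was detected with fluorescent anti-GST. Scans were normalised with masliner before the Universal PBM Analysis Suite assigned E-scores to ungapped eight-base words pooled with their reverse complements.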

Sequence | PBM E-score
ATTCATTA | 0.263
CTTCAGCC | -0.13
GTATATAA | 0.168
TTAATTAA | 0.241
GATACCCA | 0.0285
CGTGGGCC | -0.155
ATTATCGC | 0.319
GAATTCAA | 0.177
ATTAATAA | 0.302
ACGACCAT | -0.108
CTTATATC | 0.146
AAATATGC | 0.237
AAATATAG | 0.305
ACCCCCTG | -0.454
AATTTTCC | 0.468
GGACACAA | 0.163
TCACACGA | -0.00326
GCGATACC | -0.236
GATTAAAA | 0.311
TATTACAA | 0.307
AGTACCGG | -0.182
CTATTAAA | 0.196
AAATTCCC | 0.0364
CGGTATGA | 0.0788
CCCAAGCA | -0.0848

Sequence | PBM E-score
TCTAATAA | 0.291
AATTAAGT | 0.305
TCATATAA | 0.179
CCAATTTA | 0.203
ACCCAGGG | -0.287
AAAAGCCA | 0.3
ACCGGCCA | -0.314
TGCATTAA | 0.256
AGTATATG | 0.0561
CGGGTGCC | -0.151
AATGCATA | 0.126
ATACAAAG | 0.298
GAATTAAC | 0.249
AAATAAAT | 0.298
GATGATCC | 0.4
GTGATAAA | 0.102
AATATCGA | 0.164
GTAAACAC | 0.0587
ACCAAGCC | -0.0301
AAAGTTCC | 0.132
AATAGTGG | 0.0387
ACCAAGTC | 0.139
GCATGATA | 0.109
AATAAAAG | 0.0821
AACAGGTG | -0.0949

Sequence | PBM E-score
GTATAAAA | 0.289
CATATTCC | 0.0424
CGATTAAA | 0.174
TATTCCGA | 0.398
AAATATCT | 0.295
ACTATTAG | 0.111
AAGAAGAA | 0.185
ACCGGTCA | -0.2
CTGAGCAA | -0.0556
GAGAGGTA | -0.223
ATAATTTC | 0.314
TGGGTGAA | 0.15
GCGCACAA | -0.0152
CATATACC | -0.165
GGAATAAC | 0.453
TACCAATA | 0.0786
ACAATTAG | 0.0047
CTGGAATA | 0.355
CTGAGACC | -0.291
GTACCGAC | -0.275
TAAATTAA | 0.283
AAAAAAAG | 0.273
CCTGAGAC | -0.235
AATAGTCC | -0.0436
GACATTAC | 0.164

Sequence | PBM E-score
CTAATCTC | -0.0112
CCCACCAC | -0.0659
AATGAAAT | 0.282
GTATTTAA | 0.267
CTGCAAAA | 0.022
GCACACCA | -0.145
AGGGAAAT | 0.00233
CCTATTAA | 0.139
ACCATCTA | 0.0217
ATCCGGAC | -0.0654
AGGATTTA | 0.228
CAAGTTAG | 0.0992
CAATGAAG | 0.0396
ACACCAGA | 0.059
CAGGCTGA | -0.237
AATTAATC | 0.341
GATTTTCC | 0.416
AAATATAA | 0.305
GTACAAAC | 0.0352
AATATTGA | 0.329
CCTAGATA | -0.0707
ATGAACTA | 0.303
AGTAATTC | 0.318
AATAAATT | 0.314
GTCCAGAA | -0.051

Sequence | PBM E-score
AATTTATC | 0.398
GAATATTA | 0.315
CTAGAGAC | -0.0751
AGACAGGA | 0.246
ACACTCAC | 0.0907
CGAATTGC | -0.0195
AAAATATA | 0.28
ATAAATAC | 0.211
ATACAATA | 0.332
ATAAATCA | 0.223
ATTTGGCC | -0.0178
GTCTTGCA | 0.0132
AAAATGAT | 0.369
ACCAAAAT | 0.111
AGGAAATC | -0.0432
CTGGATTA | 0.309
AGATCAAC | 0.0509
CGTTCTGC | 0.0161
CGTCCCTC | -0.217
AAGTTTAC | 0.154
CGATGCGC | 0.0464
ATAAATTG | 0.365
CTAAGGGA | 0.0981
ACGACTCC | 0.0443
CACTGTTC | -0.00287

Sequence | PBM E-score
AGTAACTG | 0.0214
TTGGAAAA | 0.298
GCGCGCGA | 0.111
GGAATAAA | 0.296
CGATATTC | 0.123
GGACCAGA | -0.0563
ATTACTGA | 0.169
AAAAAATA | 0.278
ACGGCTTG | -0.0473
CAGTGCCG | -0.105
TGGATCAA | 0.377
AATTAAGA | 0.171
ACAATTAT | 0.328
AATGATAT | 0.298
ACTGGCCC | 0.0468
ATGGATAA | 0.259
CCTGCCAG | -0.2
AATTTCTC | 0.299
ACAGAGTC | -0.176
TATATATA | 0.28
AAGTTTAT | 0.333
TCTCGACA | 0.0966
CTCAATAA | 0.12
CCAGATCG | -0.0568
GCTTTCCC | -0.253

Sequence | PBM E-score
GCATTATA | 0.0824
CGTTCTTA | 0.0158
CTTTTCCA | -0.0875
AATTAATG | 0.273
AAAAATTT | 0.283
TCGAATAA | 0.193
CAGTTATC | -0.0111
CCTACTTC | -0.0544
GTGTTTGA | 0.191
CGAATATA | 0.156
CATCTCAA | 0.119
ATATTGAT | 0.39
ACATAGCG | 0.0674
AGAACTAG | -0.084
GTAAACAA | 0.298
AGCGCTTC | 0.016
AAAAATAA | 0.275
ATGGAATC | 0.198
ATAAAATA | 0.344
ATAGTGGA | 0.0933
CCGCGCGG | 0.104
ATCTTTGG | 0.0693
